Test results as given in PubChem BioAssay AID1159580 (chemical genetic matrix, 2015).
The campaign covered roughly 5,500 compounds. About 2,000 (36%) were called active. Roughly 18% stayed inconclusive and do not appear here. Rule as the data show it: active = normalized growth mostly below about 0.91 (no sharp cut-off); inconclusive = no clear call, values can overlap the other calls; inactive = mostly above about 0.92. Some of the results follow.

Test: chemical genetic growth profiling, strain panel (AID 1159580);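 also: tested at 20 µM; growth read once vehicle control cultures reached saturation at 30 °C; 1 = growth at the plate median or of vehicle wells; lower values mean less growth of the strain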
Conditions: S. cerevisiae deletion strains, growth OD

Measured: normalized growth

Fc1ccc(C(OCCCc2cnc[nH]2)c2ccc(F)cc2)cc1
inactive: locus YAL040C, strain CLN3, stronger effect = lower value 1.01 | locus YCL061C, strain MRC1 (second series), stronger effect = lower value 1 | locus YDR363W, strain ESC2, stronger effect = lower value 0.979 | locus YER002W, strain NOP16, stronger effect = lower value 1.04 | locus YGR229C, strain SMI1, stronger effect = lower value 1.02 | locus YMR263W, strain SAP30, stronger effect = lower value 1.01 | locus YNL175C, strain NOP13, stronger effect = lower value 1.01 | locus YNL197C, strain WHI3, stronger effect = lower value 1.01 | locus YNL224C, strain SQS1, stronger effect = lower value 1.02 | locus YNL322C, strain KRE1, stronger effect = lower value 1.03 | locus YOR083W, strain WHI5 (second series), stronger effect = lower value 1.03 | locus YPL241C, strain CIN2, stronger effect = lower value 1.01
